Where “and” joins values, the source holds several entries; their conditions need not be identical. Identical values can stand only once. About 83,000 compounds went through this panel and 20% of them were active in at least one assay; those are over-represented in the sample as a whole.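 In brief: 96-well plates, 48 h treatment, single concentration, percent growth endpoint.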 Calls of active or inactive are those of the source.
The molecules below were run on SW-620 colon (assay: NCI-60 one-dose screen, 48 h (100 = growth as untreated, 0 = no growth, -100 = all killed)). Settings: 10 µM.
Experimental: Growth inhibition of the SW-620 human tumor cell line is measured as a screen for anti-cancer activity. Cells are grown in 96 well plates and exposed to the test compound for 48 hours. Compounds are tested at a single concentration, which is 10^-5 M for most compounds. The reported endpoint is percent growth (GI% or GIPRCNT), where numbers from 0 - 100% represent growth inhibition, and numbers from -100% - 0 represent cell death. For example, a value of 40 represents 60% growth inhibition. A value of 0 means no net growth occurred over the course of the experiment. A value of -40 indicates 40% of cells at the beginning of the experiment died by the end of the experiment. A value of -100 means all cells are dead at the end of the experiment.
NCI-60 Human Tumor Cell Lines Screen was performed using the standard one-dose NCI protocol, which is described in more detail at https://dtp.cancer.gov/discovery_development/nci-60/default.htm.
Compounds with GIPRCNT values below 10 were considered active. Activity score was based on GIPRCNT using the following formula: […]
Score is 0 for GIPRCNT values of 100 or above, 50 for GIPRCNT values of 0, and 100 for GIPRCNT values of -100.

Row | Compound | growth
1 | CC(C)(C)c1cc(NC(=O)Cc2ccc(-c3cnc4cc(-c5cnn(CCN6CCOCC6)c5)ccc4n3)cc2)no1 | 15.5% (inactive)
2 | CCc1ccccc1-n1c(N)c(C#N)c(-c2ccc(OC)c(OC)c2)c(C#N)c1=O | 116% (inactive)
3 | Cc1[nH]c(-c2nc3ccccc3[nH]2)c(C)c1C(=O)NC(C)C1CCCCC1 (stereo unspecified) | 92.9% (inactive)

Same assay, conditions: 10 µM unless noted

Row | Compound | growth
4 | O=C(CCl)c1ccc2c(c1)Nc1ccccc1S2 | 92.2% (inactive) and 79.1% (inactive)
5 | CC(=O)Nc1cccc2c1CCCC2 | 108% (inactive) and 107% (inactive)
6 | Cc1nn(-c2ccccc2)nc1C(=O)Nc1ccccc1C(=O)NCC1CC1 | 104% (inactive) and 68.7% (inactive)
7 | COc1ccc(CCN(C)CCCC(C#N)(c2ccc(OC)c(OC)c2)C(C)C)cc1OC (stereo unspecified) | 92.8% (inactive) and 100% (inactive) and 92.6% (inactive)
8 | O=C1NC(=O)C2(CCc3ccccc32)N1 (stereo unspecified) | 117% (inactive)
9 | CC(C)N=c1cc2n(-c3ccc(Cl)cc3)c3ccccc3nc-2cc1Nc1ccc(Cl)cc1 | 13.4% (inactive) and 9.23% (active) and 6.7% (active)
10 | CCC(O)c1ccccc1 (stereo unspecified) | 109% (inactive) and 104% (inactive)
11 | CCOC(=O)C(C(=O)OCC)C(c1ccccc1)N1CCN(c2ccccc2)CC1 (stereo unspecified) | 113% (inactive) and 111% (inactive)
12 | Cc1ccc(S(=O)(=O)Nc2ccc3cc([N+](=O)[O-])ccc3c2[N+](=O)[O-])cc1 | 91.9% (inactive) and 93.4% (inactive)
13 | Cn1cc(-c2cc3c(Nc4ccc(CC(=O)Nc5cc(C(C)(C)C)on5)cc4)ncnc3[nH]2)cn1 | -7.24% (active) and 1.5% (active)
14 | CCN(CC)CCCC(C)Nc1ccnc2cc(Oc3ccccc3)ccc12 (stereo unspecified) | 55.8% (inactive) and 79.4% (inactive)
15 | CN1CCN(Cc2occc(=O)c2O)CCN(C)CCN(Cc2occc(=O)c2O)CC1 | 113% (inactive) and 15.6% (inactive)
16 | O=C(c1ccc(Cl)cc1)C(NCCO)c1ccc(Cl)cc1 (stereo unspecified) | 101% (inactive) and 102% (inactive)
17 | O=C1CCN(Cc2ccccc2)C(=S)N1 | 105% (inactive)
18 | CC12CCC(CC1)C(C)(C)O2 | 104% (inactive)
19 | CCc1c(CC(=O)O)c2cc(C)ccc2n1Cc1ccc(Cl)cc1 | 102% (inactive)
20 | c1ccc2c(CC3=NCCN3)cccc2c1 | 107% (inactive) and 110% (inactive)
21 | CN1CCN(CCC=C2c3ccccc3Sc3ccc(S(=O)(=O)N(C)C)cc32)CC1 | 76.9% (inactive) and 74.2% (inactive)

Row | Compound | growth
22 | ClC/C=C/CSc1ncnc2nc[nH]c12 | 98.8% (inactive) and 110% (inactive)
23 | CCOC(=O)c1c(C)oc(C)c(C(=O)OCC)c1=O | 104% (inactive) and 98.3% (inactive)
24 | N=C1N=C(N)CS1 | 102% (inactive)
25 | CN(C)c1ccc(/C=C(\C#N)c2ccccc2)cc1 | 18.1% (inactive) and 33.3% (inactive) and 21.8% (inactive)
26 | CC(=O)C(/C=N/C(N)=O)=C(/C)O | 105% (inactive)
27 | O=C1c2c(O)cc(O)cc2OC(c2ccc(O)c(O)c2)C1O (stereo unspecified) | 104% (inactive)
28 | CC(=O)c1ccccc1O | 103% (inactive) and 105% (inactive) and 113% (inactive)
29 | Cc1ccc(NCSc2ccc(Cl)cc2)cc1 | 86.2% (inactive) and 96.6% (inactive)
30 | CC1CCCC(=O)O1 (stereo unspecified) | 105% (inactive) and 104% (inactive)
31 | CCOC(=O)Nc1ccc2c(c1)/C(=N\NC(N)=S)c1ccccc1-2 | 80.7% (inactive) and 81.2% (inactive)
32 | Cc1cc(-c2ccc(NS(=O)(=O)c3ccccc3)c(C)c2)ccc1NS(=O)(=O)c1ccccc1 | 92.2% (inactive) and 108% (inactive)
33 | O=C(O)C1C2C=CC(C2)C1C(=O)O (stereo unspecified) | 104% (inactive) and 22.1% (inactive) and 103% (inactive)
34 | COc1cc(Nc2nc3ccccc3nc2NS(=O)(=O)c2ccc(NC(=O)c3ccc(C)c(OC)c3)cc2)cc(OC)c1 | 52% (inactive) and 28.1% (inactive)
35 | Cc1c(Cl)cccc1NCN1C(=O)c2ccccc2C1=O | 110% (inactive)
36 | O=[N+]([O-])c1ccc(Oc2ccccc2)cc1 | 95.7% (inactive) and 94.1% (inactive)
37 | Cn1c(=O)c2[nH]c(CCCCCCCCc3nc4ccccc4[nH]3)nc2n(C)c1=O | 91.7% (inactive) and 91.2% (inactive)
38 | CCN(CC)CCNc1cc(-c2cccc(OC(F)(F)F)c2)nc2ccc(N3CCCC3)cc12 | 31% (inactive) and 0.803% (active) and 8.35% (active)

Same assay, conditions: 30 µM

Row | Compound | growth
39 | CC(C)(C)c1cc(NC(=O)Cc2ccc(-c3cnc4cc(-c5cnn(CCN6CCOCC6)c5)ccc4n3)cc2)no1 | 18.8% (inactive)

Same assay, conditions: 100 µM

Row | Compound | growth
40 | CCc1ccccc1-n1c(N)c(C#N)c(-c2ccc(OC)c(OC)c2)c(C#N)c1=O | 86.4% (inactive)
41 | Cc1[nH]c(-c2nc3ccccc3[nH]2)c(C)c1C(=O)NC(C)C1CCCCC1 (stereo unspecified) | -68.8% (active)

Reference: PubChem BioAssay (NCI)
